Data on seven molecules can be found in PubChem BioAssay (Tox21).

Assay [1] in a line: Human pregnane X receptor (PXR) small molecule agonists, qHTS cell viability counter screen (AID 1346977). Note: nearly all actives have a fitted effect of over 50% in size. The essentials:
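Readout is CellTiter-Fluor fluorescence from PXR-Luc HepG2 cells. Plated cells rested 5hr, then were treated with compounds for 24hr at 37C and 5% CO2, with reagent present during the last hour.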

A short description of assay [2]: Caspase-3/7 induction in CHO-K1 cells by small molecules, qHTS cell viability counter screen (AID 1346979). Note: nearly all actives have a fitted effect of over 35% in size. In short, it runs like this: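 To flag cytotoxic compounds, treated CHO-K1 wild-type cells were given CellTiter-Fluor at 16hr and read fluorescently after 1hr at 37C; the caspase-3/7 luminescence was measured in these same wells.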
The nature of assay [3]: Caspase-3/7 induction in CHO-K1 cells by small molecules, qHTS assay (AID 1346980). Note: nearly all actives have a fitted effect of over 15% in size. The essentials: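 Wild-type cells were seeded at 1,500 per well and settled 5 hr at 37 C, 5% CO2, then exposed to DMSO-dissolved compounds for 17 hr. Caspase-Glo 3/7 reagent was added, and luminescence was read after 30min at room temperature.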
Assay [4] can be described thus: Caspase-3/7 induction in HepG2 cells by small molecules, qHTS cell viability counter screen (AID 1346981). Note: series mostly up to about 92 µM; nearly all actives have a fitted effect of over 30% in size. The essentials:
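Counter screen for cytotoxicity: HepG2 exposed 16 hr to compounds, then CellTiter-Fluor viability signal (fluorescence, 1 hr reagent incubation).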

For assay [5], the target named is Nuclear receptor subfamily 1 group I member 2 (Homo sapiens) (UniProt O75469). The experiment in a line: Human pregnane X receptor (PXR) small molecule agonists, qHTS assay (AID 1346982). Note: nearly all actives have a fitted effect of over 35% in size. The essentials: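 Luminescence (ONE-Glo, 30 min RT) after 24 hr compound exposure of PXR-Luc HepG2 cells; cells rested 5 hr post-plating in 5% charcoal-stripped FBS medium.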
Chain of Nuclear receptor subfamily 1 group I member 2 (Homo sapiens) (O75469 whole entry, looked up): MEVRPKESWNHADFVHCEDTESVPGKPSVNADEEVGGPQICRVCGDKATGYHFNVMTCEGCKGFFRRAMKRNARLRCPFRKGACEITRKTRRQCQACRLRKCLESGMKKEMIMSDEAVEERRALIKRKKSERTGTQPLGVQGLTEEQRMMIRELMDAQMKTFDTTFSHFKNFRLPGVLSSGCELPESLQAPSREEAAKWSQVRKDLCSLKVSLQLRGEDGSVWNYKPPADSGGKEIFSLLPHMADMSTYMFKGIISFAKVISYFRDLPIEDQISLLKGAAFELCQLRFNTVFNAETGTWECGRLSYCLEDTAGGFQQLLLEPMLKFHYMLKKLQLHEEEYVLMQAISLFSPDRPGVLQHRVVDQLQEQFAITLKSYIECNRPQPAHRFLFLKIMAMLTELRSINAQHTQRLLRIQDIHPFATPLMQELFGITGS
In assay [6] the target is Acetylcholinesterase (Homo sapiens) (UniProt P22303). The experiment in a line: Acetylcholinesterase (AChE) small molecule antagonists: colormetric cell-based qHTS assay (AID 1347395; calls by dose curve; note: nearly all actives have a fitted effect of over 30% in size). The essentials: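 Neuroblastoma line SH-SY5Y supplied the enzyme; cells were preincubated with compound for 30 min at 37 C and 5% CO2. Acetylthiocholine with DTNB was then added for 90 min at 37 C, and thiocholine was measured by colour.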
Chain of Acetylcholinesterase (Homo sapiens) (P22303 whole entry, looked up): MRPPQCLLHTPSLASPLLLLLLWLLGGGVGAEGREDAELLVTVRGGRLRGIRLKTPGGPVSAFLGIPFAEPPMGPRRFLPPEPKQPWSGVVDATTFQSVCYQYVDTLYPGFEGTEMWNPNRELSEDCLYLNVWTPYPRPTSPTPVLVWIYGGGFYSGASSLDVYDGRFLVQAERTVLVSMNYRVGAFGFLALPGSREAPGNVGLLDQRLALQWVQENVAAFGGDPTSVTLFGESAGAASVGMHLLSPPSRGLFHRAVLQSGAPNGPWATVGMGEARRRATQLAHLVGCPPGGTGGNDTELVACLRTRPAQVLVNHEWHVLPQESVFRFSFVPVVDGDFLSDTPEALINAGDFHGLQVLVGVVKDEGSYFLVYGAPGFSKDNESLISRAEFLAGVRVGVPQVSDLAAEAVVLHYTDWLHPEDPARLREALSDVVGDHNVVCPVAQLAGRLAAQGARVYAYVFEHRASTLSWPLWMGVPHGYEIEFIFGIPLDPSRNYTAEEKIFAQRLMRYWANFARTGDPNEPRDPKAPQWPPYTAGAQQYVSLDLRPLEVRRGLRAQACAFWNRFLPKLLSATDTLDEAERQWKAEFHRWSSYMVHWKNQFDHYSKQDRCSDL

Assay [7] has the same target. Briefly: Acetylcholinesterase (AChE) small molecule antagonists: enzyme-based qHTS assay (AID 1347397; calls by dose curve; note: nearly all actives have a fitted effect of over 55% in size; note: potency is the fitted concentration of half-maximal effect). The following applies: Potency: AChE enzyme activity inhibition; outcome: AChE enzyme activity inhibition. The essentials:
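Human recombinant acetylcholinesterase; substrate acetylthiocholine; thiocholine quantified with DTNB (colorimetric). Compound preincubation 30 min RT; reaction 10 min RT.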

Assay [8] shares this target. Briefly: Acetylcholinesterase (AChE) small molecule antagonists: fluorescence cell-based qHTS assay (AID 1347398; calls by dose curve; note: nearly all actives have a fitted effect of over 50% in size; note: potency is the fitted concentration of half-maximal effect). The following applies: Potency: AChE activity; outcome: AChE activity. In short, it runs like this:
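Thiocholine generated from acetylthiocholine by SH-SY5Y cell AChE is detected with Thiolite Green (Ex/Em 490/520 nm) after 40 min at room temperature, following 30 min compound pretreatment at 37 C.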

Assay [9] shares this target. The experiment in a line: Acetylcholinesterase (AChE) small molecule antagonists: enzyme-based qHTS assay with human liver microsomes (AID 1347399; calls by dose curve; note: nearly all actives have a fitted effect of over 60% in size; note: potency is the fitted concentration of half-maximal effect). The following applies: Potency: qHTS inhibition; outcome: qHTS inhibition. The essentials:
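Recombinant human AChE (50 mU/mL in the enzyme mix) and human liver microsomes (0.25 mg/mL final) were preincubated with compound and NADPH (0.25 mg/mL final) for 30 min at 37 C. Acetylthiocholine/DTNB was then added; thiocholine was read colorimetrically after 10 min at room temperature.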

Assay [10] deals with Cytochrome P450 2D6 (Homo sapiens) (UniProt P10635). Briefly: Cytochrome P450 Family 2 Subfamily D Member 6 (CYP2D6) small molecule antagonists: luciferase reporter qHTS assay (AID 1671196). Note: series mostly up to about 120 µM; nearly all actives have a fitted effect of over 50% in size. In short, it runs like this: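 Inhibition of CYP2D6 was gauged by loss of luminescence, since light produced tracks the luciferin generated from a proluciferin substrate. A 10 min room-temperature preincubation preceded 1 h NADPH-supported turnover.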
Chain of Cytochrome P450 2D6 (Homo sapiens) (P10635 whole entry, looked up): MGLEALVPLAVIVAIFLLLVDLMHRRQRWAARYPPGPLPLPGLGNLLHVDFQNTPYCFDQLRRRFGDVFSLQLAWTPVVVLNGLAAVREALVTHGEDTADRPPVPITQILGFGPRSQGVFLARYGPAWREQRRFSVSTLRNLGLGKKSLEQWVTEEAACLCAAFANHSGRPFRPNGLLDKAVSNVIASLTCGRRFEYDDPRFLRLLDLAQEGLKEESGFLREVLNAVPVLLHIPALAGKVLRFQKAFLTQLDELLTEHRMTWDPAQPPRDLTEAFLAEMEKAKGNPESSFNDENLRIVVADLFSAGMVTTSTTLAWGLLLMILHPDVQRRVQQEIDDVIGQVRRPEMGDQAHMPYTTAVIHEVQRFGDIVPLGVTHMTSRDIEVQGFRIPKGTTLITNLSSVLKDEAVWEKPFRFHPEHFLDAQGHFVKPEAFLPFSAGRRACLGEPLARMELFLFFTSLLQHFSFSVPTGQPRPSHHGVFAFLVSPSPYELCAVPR

For assay [11], the target named is Cytochrome P450 2C19 (Homo sapiens) (UniProt P33261). Briefly: Cytochrome P450 Family 2 Subfamily C Member 19 (CYP2C19) small molecule antagonists: luciferase reporter qHTS assay (AID 1671197). Note: nearly all actives have a fitted effect of over 65% in size. Note: potency is the fitted concentration of half-maximal effect. In short, it runs like this:
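Enzyme-substrate mix with proluciferin substrate (P450-Glo CYP2C19 system) preincubated with compounds 10 min at room temperature; NADPH regeneration solution added, 37C for 1 h; detection reagent stops reaction, luminescence read after 20 min. Ketoconazole positive control.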

Assay [12] deals with Cytochrome P450 2C9 (Homo sapiens) (UniProt P11712). The experiment in a line: Cytochrome P450 Family 2 Subfamily C Member 9 (CYP2C9) small molecule antagonists: luciferase reporter qHTS assay (AID 1671198). Note: nearly all actives have a fitted effect of over 50% in size. Note: potency is the fitted concentration of half-maximal effect. The essentials: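 CYP2C9 activity was measured with a P450-Glo proluciferin substrate. Enzyme–substrate mix was held with compound for 10 min at room temperature, then NADPH regeneration solution was added for 1 h at 37C. Luciferin product was read as luminescence.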
Chain of Cytochrome P450 2C9 (Homo sapiens) (P11712 whole entry, looked up): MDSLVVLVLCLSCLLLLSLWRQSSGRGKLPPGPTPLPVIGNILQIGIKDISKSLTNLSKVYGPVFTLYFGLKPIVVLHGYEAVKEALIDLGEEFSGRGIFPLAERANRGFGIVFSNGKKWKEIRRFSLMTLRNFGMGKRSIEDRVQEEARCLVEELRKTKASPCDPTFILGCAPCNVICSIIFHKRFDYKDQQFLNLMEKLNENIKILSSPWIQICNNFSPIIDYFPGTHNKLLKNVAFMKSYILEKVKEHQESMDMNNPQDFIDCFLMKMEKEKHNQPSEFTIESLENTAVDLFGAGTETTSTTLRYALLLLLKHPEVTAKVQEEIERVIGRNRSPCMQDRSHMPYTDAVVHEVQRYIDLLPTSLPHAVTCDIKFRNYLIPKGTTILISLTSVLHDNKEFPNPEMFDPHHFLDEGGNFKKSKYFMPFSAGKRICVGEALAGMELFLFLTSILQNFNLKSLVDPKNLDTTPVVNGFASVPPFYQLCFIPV

For assay [13], the target named is Voltage-gated inwardly rectifying potassium channel KCNH2 (Homo sapiens) (UniProt Q12809). The experiment in a line: Human Ether-a-go-go-Related Gene (hERG) channel small molecule antagonists: fluorescence cell-based qHTS assay (AID 1671200). The essentials:
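Measured: Tl+ flux via fluorescence (480/540 nm) in hERG-expressing U2OS cells after 1 h dye loading at room temperature.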

The target in assay [14] is Cytochrome P450 3A4 (Homo sapiens) (UniProt P08684). Briefly: Cytochrome P450 Family 3 Subfamily A Member 4 (CYP3A4) small molecule antagonists: luciferase reporter qHTS assay (AID 1671201). In short, it runs like this: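 Setup: enzyme-substrate mix, compound pin transfer, 10 min RT. Reaction: NADPH regeneration solution, 1 h RT. Readout: detection reagent stops turnover, luminescence measured after 20 min, expressed in relative luminescence units.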
Chain of Cytochrome P450 3A4 (Homo sapiens) (P08684 whole entry, looked up): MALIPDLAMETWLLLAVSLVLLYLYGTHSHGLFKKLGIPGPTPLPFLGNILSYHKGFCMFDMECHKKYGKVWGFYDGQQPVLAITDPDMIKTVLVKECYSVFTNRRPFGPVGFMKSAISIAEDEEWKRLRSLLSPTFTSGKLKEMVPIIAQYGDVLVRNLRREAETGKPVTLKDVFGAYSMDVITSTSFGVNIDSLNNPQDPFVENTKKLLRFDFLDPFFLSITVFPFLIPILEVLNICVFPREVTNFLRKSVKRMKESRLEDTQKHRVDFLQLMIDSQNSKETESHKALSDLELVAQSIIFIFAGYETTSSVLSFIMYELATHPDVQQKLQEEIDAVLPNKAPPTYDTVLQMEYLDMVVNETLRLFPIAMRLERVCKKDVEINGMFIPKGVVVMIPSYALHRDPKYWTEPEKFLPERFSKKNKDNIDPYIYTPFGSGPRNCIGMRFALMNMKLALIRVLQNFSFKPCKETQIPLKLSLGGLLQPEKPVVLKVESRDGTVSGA

Assay [15] is described as follows: Caspase-3/7 induction in HepG2 cells by small molecules, qHTS assay (AID 1346978). Note: nearly all actives have a fitted effect of over 15% in size. The essentials:
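Wild-type HepG2 cells (2,000/well) were settled 5 h at 37 C, 5% CO2, then exposed to compounds in DMSO for 17 h. Caspase-3/7 activity was read by luminescence 30 min after adding Caspase-Glo 3/7 reagent at room temperature.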

The target in assay [16] is Cytochrome P450 1A2 (Homo sapiens) (UniProt P05177). Briefly: Cytochrome P450 Family 1 Subfamily A Member 2 (CYP1A2) small molecule antagonists: luciferase reporter qHTS assay (AID 1671199). Note: nearly all actives have a fitted effect of over 50% in size. Note: potency is the fitted concentration of half-maximal effect. In short, it runs like this:
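Signal from luciferin formed by CYP1A2 from a proluciferin substrate is read as luminescence, expressed in relative luminescence units. Compounds sit with enzyme 10 min, NADPH-driven reaction runs 1 h, all at room temperature.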

The structures appear in SMILES notation. A number with no mark means an inactive call. Inconclusive results are not listed. The source made the active and inactive calls. Unless noted, calls come from the whole dose curve; as a rule, active = well fitted curve in the direction sought with a large enough effect in the repeat runs; inconclusive = weak or mixed curves; inactive = no such curve, though single readings can be large; an effect the other way counts as inactive or inconclusive.

Chain of Voltage-gated inwardly rectifying potassium channel KCNH2 (Homo sapiens) (Q12809 whole entry, looked up): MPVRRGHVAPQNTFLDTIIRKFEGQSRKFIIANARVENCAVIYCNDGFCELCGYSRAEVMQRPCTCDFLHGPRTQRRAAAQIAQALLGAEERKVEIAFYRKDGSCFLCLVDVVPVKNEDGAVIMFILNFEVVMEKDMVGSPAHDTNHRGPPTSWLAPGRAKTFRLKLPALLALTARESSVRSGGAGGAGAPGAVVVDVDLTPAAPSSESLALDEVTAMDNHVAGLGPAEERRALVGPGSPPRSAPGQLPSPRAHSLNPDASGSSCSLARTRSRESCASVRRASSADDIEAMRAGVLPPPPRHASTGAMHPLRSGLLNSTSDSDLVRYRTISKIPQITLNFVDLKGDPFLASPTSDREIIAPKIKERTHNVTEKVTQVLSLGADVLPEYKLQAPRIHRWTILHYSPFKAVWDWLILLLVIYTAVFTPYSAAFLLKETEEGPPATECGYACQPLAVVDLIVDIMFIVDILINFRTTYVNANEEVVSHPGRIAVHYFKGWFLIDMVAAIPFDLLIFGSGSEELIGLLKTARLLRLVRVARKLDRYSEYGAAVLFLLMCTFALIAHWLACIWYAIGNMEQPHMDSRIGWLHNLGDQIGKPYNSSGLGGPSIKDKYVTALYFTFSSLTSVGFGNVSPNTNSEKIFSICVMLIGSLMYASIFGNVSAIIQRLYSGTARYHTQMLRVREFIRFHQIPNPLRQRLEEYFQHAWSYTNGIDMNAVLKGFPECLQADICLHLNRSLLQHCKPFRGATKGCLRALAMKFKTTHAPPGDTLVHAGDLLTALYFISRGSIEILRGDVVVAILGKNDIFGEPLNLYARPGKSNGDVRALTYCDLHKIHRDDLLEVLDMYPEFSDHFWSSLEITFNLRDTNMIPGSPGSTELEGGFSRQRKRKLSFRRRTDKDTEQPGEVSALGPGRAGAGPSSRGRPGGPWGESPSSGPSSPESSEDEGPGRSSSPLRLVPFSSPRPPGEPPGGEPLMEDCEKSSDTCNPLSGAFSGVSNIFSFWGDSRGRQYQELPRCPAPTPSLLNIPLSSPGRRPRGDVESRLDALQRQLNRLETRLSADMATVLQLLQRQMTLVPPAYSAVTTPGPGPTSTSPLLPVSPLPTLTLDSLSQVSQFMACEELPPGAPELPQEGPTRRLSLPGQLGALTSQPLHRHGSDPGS
Chain of Cytochrome P450 2C19 (Homo sapiens) (P33261 whole entry, looked up): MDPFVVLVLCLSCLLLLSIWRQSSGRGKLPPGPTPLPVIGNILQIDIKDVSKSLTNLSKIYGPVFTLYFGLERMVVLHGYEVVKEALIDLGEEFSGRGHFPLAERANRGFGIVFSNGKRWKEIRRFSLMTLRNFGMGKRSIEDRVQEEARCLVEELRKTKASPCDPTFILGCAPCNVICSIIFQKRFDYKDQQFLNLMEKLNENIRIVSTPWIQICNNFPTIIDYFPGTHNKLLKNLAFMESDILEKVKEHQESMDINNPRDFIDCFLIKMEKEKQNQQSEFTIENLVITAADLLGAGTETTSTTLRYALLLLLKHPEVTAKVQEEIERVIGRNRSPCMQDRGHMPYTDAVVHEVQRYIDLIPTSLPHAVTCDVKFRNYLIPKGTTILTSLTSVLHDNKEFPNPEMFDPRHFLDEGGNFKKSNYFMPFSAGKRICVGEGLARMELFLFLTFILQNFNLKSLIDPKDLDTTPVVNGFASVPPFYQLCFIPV
Chain of Cytochrome P450 1A2 (Homo sapiens) (P05177 whole entry, looked up): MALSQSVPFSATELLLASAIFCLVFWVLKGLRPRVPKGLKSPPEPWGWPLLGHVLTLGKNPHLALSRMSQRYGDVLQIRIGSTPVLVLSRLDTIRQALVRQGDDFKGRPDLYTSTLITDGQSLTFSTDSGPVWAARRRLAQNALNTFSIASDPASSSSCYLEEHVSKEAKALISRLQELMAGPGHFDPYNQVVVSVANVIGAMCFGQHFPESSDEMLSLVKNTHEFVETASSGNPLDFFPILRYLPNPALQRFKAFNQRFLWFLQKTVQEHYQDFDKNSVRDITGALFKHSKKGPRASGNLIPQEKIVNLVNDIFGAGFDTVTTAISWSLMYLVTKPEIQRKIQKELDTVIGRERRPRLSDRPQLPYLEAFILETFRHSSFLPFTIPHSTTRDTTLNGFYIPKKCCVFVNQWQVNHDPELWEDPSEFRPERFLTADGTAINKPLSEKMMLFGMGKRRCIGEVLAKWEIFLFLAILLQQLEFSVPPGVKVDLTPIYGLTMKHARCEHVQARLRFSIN

For `CC(O)CCl` (stereo not given), the Potency entry in assay [1], in assay [2], in assay [4], in [5], in assay [6] and in assay [7] was “inactive” throughout. Besides, the Potency result in assay [8], in [9], in assay [10], in [11], in assay [12] and in [13] was “inactive” each time. The Potency entry in assay [14] is “inactive”. In addition, in assay [3], the molecule was called inactive.

Consider `O=C(Cl)/C=C/C(=O)Cl`, for which the Potency entry in [1], in [2], in assay [4], in assay [5], in [6] and in assay [7] was “inactive” throughout. In addition, the Potency entry in assay [8], in assay [9], in assay [10], in assay [11], in assay [16] and in assay [13] was “inactive” throughout. Also, the Potency result in assay [14] is “inactive”. The molecule was classed as inactive in assay [15] and in [3].

Take `N=C(N)[Se]`: the Potency result in assay [1], in [2], in [4], in assay [5], in assay [6] and in assay [7] was “inactive” throughout. The Potency entry in assay [8], in [9], in assay [10], in [11], in assay [12] and in assay [16] was “inactive” in each case. Besides, the Potency entry in assay [13] and in assay [14] was “inactive” each time. Further, the result in assay [15] and in [3] was inactive.

`C=CCC1(C(C)CC)C(=O)NC(=O)NC1=O` (stereo not given): the Potency entry in assay [1], in assay [2], in [4], in assay [5], in assay [6] and in assay [7] was “inactive” throughout. For the same molecule, the Potency result in assay [9], in assay [10] and in [13] was “inactive” throughout. For the same molecule, the molecule was classed as inactive in assay [15] and in [3]. Moreover, in assay [16], the Potency is 21.9 µM (active).

Turning to `CCOC(=O)NC(C)(C)Cc1ccc(Cl)cc1`, the Potency entry in [1], in [2], in assay [4], in assay [5], in [7] and in assay [8] was “inactive” in each case. The Potency result in assay [9], in assay [13] and in [14] was “inactive” throughout. For the same molecule, the outcome in assay [15] and in assay [3] was inactive. The Potency in assay [11] is 4.36 µM (active); in assay [12], 15.5 µM (active); in [16], 6.45 µM (active).

As for `CNC(=O)Oc1ccccc1C(C)C`, the Potency result in assay [1], in assay [2], in [4], in assay [5], in [10] and in [13] was “inactive” in each case. Further, the Potency entry in assay [14] was “inactive”. Also, the call in assay [15] and in assay [3] was inactive. The Potency is 7.96 µM (active) in [7]; 4.48 µM (active) in assay [8]; 56.4 µM (active) in assay [9]; 39.9 µM (active) in assay [11]; 35.6 µM (active) in assay [16].

For the molecule `C=CC(=O)OCCN(C)C`, the Potency entry in [1], in assay [2], in assay [4], in assay [5], in assay [6] and in assay [7] was “inactive” each time. For the same molecule, the Potency result in [8], in assay [9], in assay [10], in assay [12], in [16] and in assay [13] was “inactive” each time. In [14], the Potency result was “inactive”. Besides, the molecule was classed as inactive in [15] and in assay [3].
